Measurements as given in the supplement of paper PMC10849652.
Of roughly 7,900 targets only a part is listed; those with a hit were picked by preference. About 0.6% of all pairs of compound and target were hits. Values without a mark were called inactive.

compound: CON(C)C(=O)N1N=C(c2cc(F)ccc2F)S[C@@]1(CCCN)c1ccccc1 [filanesib]; test: log2 fold change, soluble protein after heating vs DMSO (PISA); higher = thermal stabilisation; K562 cells, 10 uM, 30 min; active = over 0.2 and 3.5 SD of the protein, either way, in both replicates (recomputed)
Outline: (§1)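 Aliquots of K562 cells (2×10^6 cells/mL) treated with 10 μM compound for 30 min were heated for 3 min over 48°C-58°C. After pooling and extraction in PBS with 0.5% NP-40 at 4°C, soluble protein from a 21,000xg, 90 min spin was quantified by TMTpro 16plex LC-MS/MS with channel sums equalised. Thermal stability is expressed against control samples, from duplicates, as a log2 fold change.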

UniProt P02008, sequence (P02008 whole entry, looked up): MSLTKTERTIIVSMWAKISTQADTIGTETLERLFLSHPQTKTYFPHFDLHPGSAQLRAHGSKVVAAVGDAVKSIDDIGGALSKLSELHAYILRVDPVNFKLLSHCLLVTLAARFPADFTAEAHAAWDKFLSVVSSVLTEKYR
UniProt Q8TEQ6, sequence (Q8TEQ6 whole entry, looked up): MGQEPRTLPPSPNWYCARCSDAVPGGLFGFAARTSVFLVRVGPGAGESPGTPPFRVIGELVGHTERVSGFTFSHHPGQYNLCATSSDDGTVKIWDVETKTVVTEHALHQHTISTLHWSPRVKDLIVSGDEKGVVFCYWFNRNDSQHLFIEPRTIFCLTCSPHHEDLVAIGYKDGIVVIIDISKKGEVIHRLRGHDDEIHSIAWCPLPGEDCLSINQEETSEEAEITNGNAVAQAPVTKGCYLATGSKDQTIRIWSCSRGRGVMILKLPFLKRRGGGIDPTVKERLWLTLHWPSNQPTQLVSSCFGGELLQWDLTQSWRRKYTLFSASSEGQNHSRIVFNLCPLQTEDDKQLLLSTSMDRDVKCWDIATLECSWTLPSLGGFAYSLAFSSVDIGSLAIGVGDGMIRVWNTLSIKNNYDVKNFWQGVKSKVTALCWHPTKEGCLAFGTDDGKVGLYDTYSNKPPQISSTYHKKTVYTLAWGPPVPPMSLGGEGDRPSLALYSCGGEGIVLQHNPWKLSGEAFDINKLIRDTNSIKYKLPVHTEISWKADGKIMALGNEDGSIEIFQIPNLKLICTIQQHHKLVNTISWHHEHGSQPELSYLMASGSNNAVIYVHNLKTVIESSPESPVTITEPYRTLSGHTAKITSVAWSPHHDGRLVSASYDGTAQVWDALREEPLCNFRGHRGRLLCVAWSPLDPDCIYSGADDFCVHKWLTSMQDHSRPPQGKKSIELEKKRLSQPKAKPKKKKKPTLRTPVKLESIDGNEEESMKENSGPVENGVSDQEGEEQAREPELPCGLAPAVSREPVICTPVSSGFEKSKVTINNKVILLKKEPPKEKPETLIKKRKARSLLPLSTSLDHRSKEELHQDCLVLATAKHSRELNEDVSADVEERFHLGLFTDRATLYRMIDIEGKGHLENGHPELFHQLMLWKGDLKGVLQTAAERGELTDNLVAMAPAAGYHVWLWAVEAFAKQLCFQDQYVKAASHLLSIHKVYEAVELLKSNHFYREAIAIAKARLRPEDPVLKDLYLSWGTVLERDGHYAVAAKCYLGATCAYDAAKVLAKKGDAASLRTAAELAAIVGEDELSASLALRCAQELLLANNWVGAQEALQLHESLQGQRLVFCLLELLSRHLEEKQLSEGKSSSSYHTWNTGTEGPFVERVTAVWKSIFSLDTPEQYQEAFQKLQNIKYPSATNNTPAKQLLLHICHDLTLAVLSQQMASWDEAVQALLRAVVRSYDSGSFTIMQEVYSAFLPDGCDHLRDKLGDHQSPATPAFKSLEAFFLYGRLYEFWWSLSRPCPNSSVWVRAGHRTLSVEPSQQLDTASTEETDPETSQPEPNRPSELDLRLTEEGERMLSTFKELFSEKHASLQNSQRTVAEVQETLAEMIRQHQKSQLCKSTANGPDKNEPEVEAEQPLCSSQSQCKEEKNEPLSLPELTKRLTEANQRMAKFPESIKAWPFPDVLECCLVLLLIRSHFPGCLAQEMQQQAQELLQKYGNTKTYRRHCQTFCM
UniProt Q5SSJ5, sequence (Q5SSJ5 whole entry, looked up): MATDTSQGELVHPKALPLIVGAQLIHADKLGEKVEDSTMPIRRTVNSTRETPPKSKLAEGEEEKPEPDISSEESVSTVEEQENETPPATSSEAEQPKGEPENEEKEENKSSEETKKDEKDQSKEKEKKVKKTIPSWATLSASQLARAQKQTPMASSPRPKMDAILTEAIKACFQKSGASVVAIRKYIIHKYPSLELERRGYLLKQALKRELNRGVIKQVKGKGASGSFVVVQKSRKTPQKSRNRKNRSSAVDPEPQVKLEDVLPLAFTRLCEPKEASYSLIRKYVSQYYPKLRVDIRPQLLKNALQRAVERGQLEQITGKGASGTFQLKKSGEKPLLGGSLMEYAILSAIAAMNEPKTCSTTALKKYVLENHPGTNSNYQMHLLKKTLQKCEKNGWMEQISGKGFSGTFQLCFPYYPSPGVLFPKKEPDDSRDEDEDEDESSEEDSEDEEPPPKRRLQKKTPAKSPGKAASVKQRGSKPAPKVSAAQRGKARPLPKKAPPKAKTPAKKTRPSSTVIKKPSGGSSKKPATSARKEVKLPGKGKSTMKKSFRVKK
UniProt O95363, sequence (O95363 whole entry, looked up): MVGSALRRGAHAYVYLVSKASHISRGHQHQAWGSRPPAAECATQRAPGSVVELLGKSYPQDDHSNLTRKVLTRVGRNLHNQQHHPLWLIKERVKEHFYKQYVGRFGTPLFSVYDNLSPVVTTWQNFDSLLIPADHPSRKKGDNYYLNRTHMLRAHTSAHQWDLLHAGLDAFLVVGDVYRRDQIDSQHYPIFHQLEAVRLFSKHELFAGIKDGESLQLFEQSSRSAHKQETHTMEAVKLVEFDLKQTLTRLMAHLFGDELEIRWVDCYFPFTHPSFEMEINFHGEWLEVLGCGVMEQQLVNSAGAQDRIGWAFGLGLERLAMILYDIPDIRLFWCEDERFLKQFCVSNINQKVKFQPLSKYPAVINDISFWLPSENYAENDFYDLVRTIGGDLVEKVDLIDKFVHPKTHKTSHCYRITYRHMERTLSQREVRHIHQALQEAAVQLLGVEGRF
UniProt P55795, sequence (P55795 whole entry, looked up): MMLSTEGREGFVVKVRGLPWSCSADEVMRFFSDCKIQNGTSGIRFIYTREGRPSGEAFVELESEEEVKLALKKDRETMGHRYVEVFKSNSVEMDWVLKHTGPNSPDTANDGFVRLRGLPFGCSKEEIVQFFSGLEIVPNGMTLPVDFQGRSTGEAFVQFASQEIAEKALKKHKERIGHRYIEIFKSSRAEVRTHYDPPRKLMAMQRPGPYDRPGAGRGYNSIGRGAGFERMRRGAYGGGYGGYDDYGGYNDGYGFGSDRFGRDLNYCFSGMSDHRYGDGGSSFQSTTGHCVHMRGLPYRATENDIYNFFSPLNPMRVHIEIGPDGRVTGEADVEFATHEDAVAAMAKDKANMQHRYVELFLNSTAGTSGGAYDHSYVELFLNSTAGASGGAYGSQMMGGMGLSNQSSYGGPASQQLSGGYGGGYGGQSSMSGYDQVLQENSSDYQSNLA
UniProt O14893, sequence (O14893 whole entry, looked up): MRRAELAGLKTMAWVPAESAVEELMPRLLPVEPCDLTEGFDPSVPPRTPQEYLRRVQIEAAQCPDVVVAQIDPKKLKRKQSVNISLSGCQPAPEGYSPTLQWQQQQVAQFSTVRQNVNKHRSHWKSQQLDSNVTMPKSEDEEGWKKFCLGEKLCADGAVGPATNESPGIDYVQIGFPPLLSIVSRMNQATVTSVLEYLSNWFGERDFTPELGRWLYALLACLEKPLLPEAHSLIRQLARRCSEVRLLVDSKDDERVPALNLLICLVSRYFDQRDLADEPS
UniProt Q9UJ14, sequence (Q9UJ14 whole entry, looked up): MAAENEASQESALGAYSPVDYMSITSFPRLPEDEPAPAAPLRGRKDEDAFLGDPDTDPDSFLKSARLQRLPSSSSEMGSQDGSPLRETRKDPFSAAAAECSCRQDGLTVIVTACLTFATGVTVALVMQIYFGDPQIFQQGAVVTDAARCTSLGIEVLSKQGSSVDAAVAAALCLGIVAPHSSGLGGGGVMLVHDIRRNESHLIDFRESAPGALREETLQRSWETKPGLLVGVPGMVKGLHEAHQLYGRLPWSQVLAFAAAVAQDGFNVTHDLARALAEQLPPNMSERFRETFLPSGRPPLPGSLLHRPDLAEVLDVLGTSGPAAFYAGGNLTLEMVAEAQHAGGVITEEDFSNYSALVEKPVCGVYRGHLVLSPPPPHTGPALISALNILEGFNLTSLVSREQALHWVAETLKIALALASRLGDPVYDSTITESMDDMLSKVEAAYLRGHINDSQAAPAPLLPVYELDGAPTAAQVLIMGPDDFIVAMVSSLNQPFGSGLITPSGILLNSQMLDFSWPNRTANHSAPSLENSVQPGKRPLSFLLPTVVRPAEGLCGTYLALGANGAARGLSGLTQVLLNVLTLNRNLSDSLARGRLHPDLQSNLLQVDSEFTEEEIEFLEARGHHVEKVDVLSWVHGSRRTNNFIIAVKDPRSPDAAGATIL
UniProt Q9Y680, sequence (Q9Y680 whole entry, looked up): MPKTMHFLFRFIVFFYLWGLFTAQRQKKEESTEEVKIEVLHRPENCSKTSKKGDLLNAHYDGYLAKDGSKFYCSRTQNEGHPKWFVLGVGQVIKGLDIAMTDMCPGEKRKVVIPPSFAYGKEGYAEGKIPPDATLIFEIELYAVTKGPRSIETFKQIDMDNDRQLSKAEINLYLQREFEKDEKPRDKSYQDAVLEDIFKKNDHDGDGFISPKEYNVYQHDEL
UniProt P31943, sequence (P31943 whole entry, looked up): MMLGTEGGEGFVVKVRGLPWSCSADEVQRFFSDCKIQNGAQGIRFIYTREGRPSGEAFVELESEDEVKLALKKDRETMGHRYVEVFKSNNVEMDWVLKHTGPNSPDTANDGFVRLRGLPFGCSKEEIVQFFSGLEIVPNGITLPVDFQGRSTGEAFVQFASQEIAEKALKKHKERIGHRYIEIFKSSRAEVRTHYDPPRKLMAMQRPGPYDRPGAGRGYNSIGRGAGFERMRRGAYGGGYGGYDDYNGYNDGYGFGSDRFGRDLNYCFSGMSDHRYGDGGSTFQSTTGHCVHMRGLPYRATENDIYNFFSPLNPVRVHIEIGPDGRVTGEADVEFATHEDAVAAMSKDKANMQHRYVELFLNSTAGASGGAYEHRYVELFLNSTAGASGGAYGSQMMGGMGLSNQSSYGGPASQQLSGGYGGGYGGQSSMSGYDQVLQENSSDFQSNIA
UniProt P09105, sequence (P09105 whole entry, looked up): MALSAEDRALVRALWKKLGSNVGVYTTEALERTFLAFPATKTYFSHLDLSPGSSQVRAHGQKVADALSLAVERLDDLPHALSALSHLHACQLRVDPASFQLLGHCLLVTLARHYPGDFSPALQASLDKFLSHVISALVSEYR
UniProt Q96HJ9, sequence (Q96HJ9 whole entry, looked up): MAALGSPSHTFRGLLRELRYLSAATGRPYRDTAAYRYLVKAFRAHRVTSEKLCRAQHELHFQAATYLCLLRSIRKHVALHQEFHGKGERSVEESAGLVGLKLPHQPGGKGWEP

Row | Target | log2 fold change
1 | HECTD1 (UniProt Q9ULT8) | 0.091
2 | FMC1 (UniProt Q96HJ9) | -0.037
3 | GABARAPL2 (UniProt P60520) | -0.01
4 | HOMER1 (UniProt Q86YM7) | 0.051
5 | H2AZ1 (UniProt P0C0S5) | 0.353
6 | GOLGB1 isoform 2 (UniProt Q14789) | 0.337 (active)
7 | GLCCI1 (UniProt Q86VQ1) | 0.052
8 | GUSB (UniProt P08236) | -0.016
9 | H2AFX (UniProt P16104) | 0.393
10 | HSPA8 (UniProt E9PK54) | 0.033
11 | HBA1 (UniProt P69905) | 0.02
12 | FKBP7 (UniProt Q9Y680) | -0.036
13 | GYG1 (UniProt P46976) | 0.124
14 | HNRNPH1 (UniProt P31943) | 0
15 | HBZ (UniProt P02008) | -0.003
16 | GALC (UniProt P54803) | -0.017
17 | FUCA2 (UniProt Q9BTY2) | 0.002

Row | Target | log2 fold change
18 | GEMIN2 (UniProt O14893) | 0.132
19 | FANCD2 isoform 1 (UniProt Q9BXW9) | -0.078
20 | GNAS (UniProt Q5JWF2) | 0
21 | HSD17B12 (UniProt Q53GQ0) | -0.013
22 | HAT1 (UniProt O14929) | -0.049
23 | GLS (UniProt O94925) | 0.029
24 | HP1BP3 (UniProt Q5SSJ5) | 0.145
25 | FARS2 (UniProt O95363) | -0.122
26 | HNRNPH2 (UniProt P55795) | 0.033
27 | GEMIN5 (UniProt Q8TEQ6) | 0.037
28 | FNTB (UniProt P49356) | 0.26
29 | GTF2A1 (UniProt P52655) | 0.031
30 | FAM91A1 (UniProt Q658Y4) | -0.059
31 | HBQ1 (UniProt P09105) | -0.027
32 | GGT7 (UniProt Q9UJ14) | 0.081
33 | HMOX2 (UniProt P30519) | 0.085
34 | GLUD1 (UniProt P00367) | -0.118

compound: CO[C@H]1C[C@@H]2CC[C@@H](C)[C@@](O)(O2)C(=O)C(=O)N2CCCC[C@H]2C(=O)O[C@H]([C@H](C)C[C@@H]2CC[C@H](n3cnnn3)[C@H](OC)C2)CC(=O)[C@H](C)/C=C(\C)[C@@H](O)[C@@H](OC)C(=O)[C@H](C)C[C@H](C)/C=C/C=C/C=C/1C [zotarolimus]; test: as above
Outline: as §1

Row | Target | log2 fold change
35 | HECTD1 (UniProt Q9ULT8) | 0.023
36 | FMC1 (UniProt Q96HJ9) | -0.101
37 | GABARAPL2 (UniProt P60520) | -0.036
38 | HOMER1 (UniProt Q86YM7) | 0.043
39 | H2AZ1 (UniProt P0C0S5) | -0.113
40 | GOLGB1 isoform 2 (UniProt Q14789) | -0.04
41 | GLCCI1 (UniProt Q86VQ1) | 0.067
42 | GUSB (UniProt P08236) | 0.014
43 | H2AFX (UniProt P16104) | -0.3
44 | HSPA8 (UniProt E9PK54) | -0.015
45 | HBA1 (UniProt P69905) | 0.068
46 | FKBP7 (UniProt Q9Y680) | -0.029
47 | GYG1 (UniProt P46976) | 0.036
48 | HNRNPH1 (UniProt P31943) | 0.091
49 | HBZ (UniProt P02008) | 0.035
50 | GALC (UniProt P54803) | -0.071
51 | FUCA2 (UniProt Q9BTY2) | -0.019

Row | Target | log2 fold change
52 | GEMIN2 (UniProt O14893) | -0.093
53 | FANCD2 isoform 1 (UniProt Q9BXW9) | -0.007
54 | GNAS (UniProt Q5JWF2) | -0.03
55 | HSD17B12 (UniProt Q53GQ0) | 0.03
56 | HAT1 (UniProt O14929) | 0.075
57 | GLS (UniProt O94925) | 0.027
58 | HP1BP3 (UniProt Q5SSJ5) | -0.003
59 | FARS2 (UniProt O95363) | -0.049
60 | HNRNPH2 (UniProt P55795) | 0.079
61 | GEMIN5 (UniProt Q8TEQ6) | 0.039
62 | FNTB (UniProt P49356) | 0.159
63 | GTF2A1 (UniProt P52655) | 0
64 | FAM91A1 (UniProt Q658Y4) | 0.029
65 | HBQ1 (UniProt P09105) | 0.051
66 | GGT7 (UniProt Q9UJ14) | -0.03
67 | HMOX2 (UniProt P30519) | 0.027
68 | GLUD1 (UniProt P00367) | -0.007

compound: COc1cc(C(=O)O)ccc1NC(=O)[C@@H]1N[C@@H](CC(C)(C)C)[C@](C#N)(c2ccc(Cl)cc2F)[C@H]1c1cccc(Cl)c1F [idasanutlin]; test: as above
Outline: as §1

Row | Target | log2 fold change
69 | HECTD1 (UniProt Q9ULT8) | 0.047
70 | FMC1 (UniProt Q96HJ9) | -0.091
71 | GABARAPL2 (UniProt P60520) | -0.072
72 | HOMER1 (UniProt Q86YM7) | 0.011
73 | H2AZ1 (UniProt P0C0S5) | 0.266
74 | GOLGB1 isoform 2 (UniProt Q14789) | 0.066
75 | GLCCI1 (UniProt Q86VQ1) | 0.11
76 | GUSB (UniProt P08236) | 0.034
77 | H2AFX (UniProt P16104) | 0.484
78 | HSPA8 (UniProt E9PK54) | -0.037
79 | HBA1 (UniProt P69905) | -0.044
80 | FKBP7 (UniProt Q9Y680) | 0.047
81 | GYG1 (UniProt P46976) | 0.15
82 | HNRNPH1 (UniProt P31943) | 0.048
83 | HBZ (UniProt P02008) | 0.045
84 | GALC (UniProt P54803) | -0.121
85 | FUCA2 (UniProt Q9BTY2) | 0.177

Row | Target | log2 fold change
86 | GEMIN2 (UniProt O14893) | 0.034
87 | FANCD2 isoform 1 (UniProt Q9BXW9) | -0.062
88 | GNAS (UniProt Q5JWF2) | -0.048
89 | HSD17B12 (UniProt Q53GQ0) | -0.169
90 | HAT1 (UniProt O14929) | 0.055
91 | GLS (UniProt O94925) | -0.192
92 | HP1BP3 (UniProt Q5SSJ5) | 0.095
93 | FARS2 (UniProt O95363) | -0.076
94 | HNRNPH2 (UniProt P55795) | 0.001
95 | GEMIN5 (UniProt Q8TEQ6) | -0.024
96 | FNTB (UniProt P49356) | -0.024
97 | GTF2A1 (UniProt P52655) | 0.012
98 | FAM91A1 (UniProt Q658Y4) | -0.044
99 | HBQ1 (UniProt P09105) | -0.023
100 | GGT7 (UniProt Q9UJ14) | -0.039
101 | HMOX2 (UniProt P30519) | 0.148
102 | GLUD1 (UniProt P00367) | -0.047
